Pf Dd2 growth = qHTS Primary assay for Inhibitors of Plasmodium falciparum Dd2 growth in vitro | P. falciparum Dd2 growth, SYBR Green, 72 h | Potency, µM (highest dose often 28.9 µM), without a hit: top-dose activity, negative = inhibition, actives largely listed as inhibitors | 120,000 tested, 4.3% active; active = well fitted inhibition curve with a large enough effect;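 also: plate controls were DMSO vehicle for no effect and reference drug for full effect; nearly all actives have a fitted effect of over 65% in size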
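Infected erythrocytes (Dd2, 0.3% parasitemia, 2.5% hematocrit final) are added to compound in RPMI-1640/Albumax II medium, grown 72 h at 37C in low oxygen, then lysed with saponin/Triton-X containing SYBR Green and read by fluorescence.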
Numbers without * were called inactive; i = inactive; [ ] = remark or other dose. The sample as a whole holds a higher share of hits than the screen did. Potency is read from the fitted curve at half-maximal effect.

SMILES	Pf Dd2 growth
CN(C)C(=O)c1cccnc1OC1CCN(C(=O)c2ccccc2Br)C1 (centres undefined)	i
CCN(CC)c1ccc(NC(=O)Cn2c(C)c3cnn(-c4ccccc4)c(=O)c3c2C)c(C)c1	9.9%
CS(=O)(=O)N1CCn2c(nnc2C2CCNCC2)C1	15.1%[44.1 µM]
CC(O)c1cc2n(n1)CCN(CCS(=O)(=O)c1ccccc1)C2 (centres undefined)	-7.8%
O=C(Nc1ccc([C@H]2OCC(=O)N(Cc3ccc(F)cc3)[C@@H]2CO)cc1)C1CCOCC1	-15.9%
COc1ccccc1-c1cc(C(=O)NCc2cccnc2)nn2cccc12	-12.1%
CC1CCc2c(cc(-c3ccccc3)n2-c2ccc(C(=O)NC(C)C)cc2)C1 (centres undefined)	i
COc1cccc(-n2c(-c3ccccc3F)nc3c(cnn3-c3ccc(C)cc3)c2=O)c1	8.91µM*
NC(=O)NCC(=O)N1CCCC(Nc2ccc3c(c2)OCCO3)C1 (centres undefined)	i
COc1ccc(C(=O)N2CCC3(CC2)NC(=O)N(Cc2ccccc2)C3=O)c(OC)c1	1.4%
CCOCC(=O)N1CCC(O)(c2ccccc2)[C@H](N2CCCC2)C1 (some centres undefined)	i[5.79 µM]
CC(=O)Nc1ccccc1-c1c(C)nn2c1N(Cc1ccccc1)CCC2	i
CCN1C(=O)C2CC3(CCN(Cc4ccc(C)s4)CC3)CN2C1=O (centres undefined)	-6.3%
CC1CCN(Cc2c(O)ccc3c(=O)c(Oc4ccccc4Cl)c(C(F)(F)F)oc23)CC1	0.631µM*
C[C@H](C(=O)NCCN1CCOCC1)C1CC[C@@]2(C)Cc3sc(NC(=O)CC(C)(C)C)nc3[C@@H](C)[C@@H]2[C@H]1O (some centres undefined)	-9.2%
O=C(Cn1c(=O)oc2ccccc21)N1CCC(N2CC3CC(C2)[C@H]2CCCC(=O)N2C3)CC1 (some centres undefined)	-13.7%
COc1ccc(-c2nc3sc(CCNC(=O)c4ccc(C(C)(C)C)cc4)c(C)n3n2)cc1	1.12µM*
Cc1ccc(CN2C(=O)c3ccccc3Sc3ccc(C(=O)NCCCN4CCOCC4)cc32)cc1	i
O=C(CCC(F)(F)F)NC1CC(=O)N(CCCc2ccccc2)C1 (centres undefined)	-16.3%
COC(=O)c1ccc2nc(C[C@@H]3C[C@@H](C(C)C)[C@H](CNC4CCN(C)CC4)C=C3C)[nH]c2c1	3.16µM*
COC[C@@H]1CN(Cc2ccc(OC)c(OC)c2)C[C@H]1c1ccncc1	-25.3%
COc1cccc(CNC(=O)Cn2cc3c(n2)-c2c(oc(C(=O)N4CCCC4)c2C)CC3)c1	-24.2%
Cn1cc(-c2cn(C)c(=O)n3cc(COc4ccc(Cl)cc4)nc23)cn1	i
Cc1nnc(N2CCC(C(=O)NC(C)C)CC2)c2nn(-c3ccc(Cl)cc3)c(C)c12	26.6%
CC(=O)N1CC2(CCN(C(=O)c3ccc(Cl)cc3)CC2)Cc2ccccc21	2.6%
SMILES	Pf Dd2 growth
Cc1cc(O)c(CN2CCN(c3ccc(F)cc3)CC2)c2oc(=O)cc(C)c12	11.2µM*
Cc1noc(C)c1C(=O)N1CCn2c(nnc2-c2cncc(Br)c2)C1	-6.3%
O=C(O)C1=NOC2CN(Cc3cncs3)CC12 (centres undefined)	10.8%[44.1 µM]
O=C(O)C1Cn2cccc2C(=O)N1Cc1cccnc1 (centres undefined)	23.5%
Cc1cccc(N2CCN(C(=O)C3CCN(S(=O)(=O)c4c(C)noc4/C=C/c4ccccc4F)CC3)CC2)c1C	i
O=C1CO[C@H]2CN(Cc3ccncc3)C[C@H]2N1Cc1ccc(F)cc1	-5.2%[44.1 µM]
Cc1cc(-c2nc3ncccc3o2)ccc1NC(=O)COc1cc(C)c(Cl)c(C)c1	4.1%
CCOC(=O)c1c(C)oc2nc(C)nc(NCc3ccccc3OCC)c12	8.91µM*
Cc1ccc(C2(C(=O)N3CCC4(CC3)CNC(C(=O)O)C4)CC2)cc1 (centres undefined)	12.5%
O=C(Nc1cccc(-c2nnc3n2CCCC3)c1)C1CCCC1	i
CCC(Nc1ccc(-c2nc(-c3ccco3)no2)cc1[N+](=O)[O-])c1ccccc1 (centres undefined)	10µM*
O=C(NCc1ccccc1)c1ccc2c(c1)n(Cc1ccc(F)cc1)c(=O)c1ccnn12	i
Cc1cccc(N2CCN(C(=O)c3cnn(-c4ccccc4)c3C3CCN(C(=O)OC(C)(C)C)CC3)CC2)c1C	10µM*
COc1ccccc1N1CCN(C(=O)CSc2nc(-c3ccc(C(C)C)cc3)no2)CC1	0.355µM*
COc1cc(OC)cc(N2C(=O)N(CC(=O)c3ccc(F)cc3)c3ccccc3S2(=O)=O)c1	8.91µM*
COCCOc1ccc2c(n1)CCN(C(=O)c1cccnc1)C2	28.9%
CCCOc1cccc(C2c3c(oc4ccc(F)cc4c3=O)C(=O)N2CCCN2CCOCC2)c1 (centres undefined)	6.31µM*
COc1ccc(CNC(=O)c2cc3sccc3n2Cc2ccc(F)cc2)cc1	-1.3%
CC(C)(C)CN1CCOC[C@H]1c1ncc(-c2ccc(F)cc2F)[nH]1	i
O=C(NCc1ccnc2[nH]ccc12)c1ccc(C(F)(F)F)cc1	1.0%[44.1 µM]

Compound activity as filed in PubChem BioAssay.
